{
  "source": "PubChem BioAssay (NCATS)",
  "note": "Inconclusive results are not listed. Entries that show only a call come without a potency. Active and inactive are the calls of the source. Calls come from the whole dose curve; as a rule, active = well fitted inhibition curve with a large enough effect; inconclusive = small, poorly fitted or top-dose-only effect; inactive = no such curve, though single readings can be large or run the other way. Potency is the fitted concentration of half-maximal effect.",
  "data": [
    {"assay": "qHTS to identify inhibitors of the type 1 interferon - major histocompatibility complex class I in skeletal muscle: primary screen against the NCATS Mechanism Interrogation Plate v5.0 (MIPE) Libary (AID 1347411); note: nearly all actives have a fitted effect of over 65% in size", "details": "iHSKM cells + IFN-b, HiBiT-tagged MHC-I luminescence, 24 h; series mostly up to 45.8 µM", "outline": "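Luminescence from CRISPR HiBit-tagged endogenous HLA-B in human myoblasts reported MHC class I level after 24 h of IFN-beta (4 ng/ml) plus compound. Compounds ran as 11-point 1:3 series, top 46 uM final.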", "values": [
      {"smiles": "Fc1ccc(-c2nc(-c3ccccc3F)[nH]c2-c2ccncc2)cc1", "Potency": "inactive"},
      {"smiles": "FC(F)(F)c1ccc(CNc2ccc(Cc3c[nH]c4ncc(Cl)cc34)cn2)cn1", "Potency": "inactive"},
      {"smiles": "O=C([C@@H](Cc1cccc(C(F)(F)F)c1)NS(=O)(=O)c1cc(F)c2c(c1)CCNC2)N1CCCC1", "Potency": "inactive"},
      {"smiles": "CC(C)NC(=O)COc1cccc(-c2nc(Nc3ccc4[nH]ncc4c3)c3ccccc3n2)c1", "Potency": "inactive"},
      {"smiles": "NCCOc1cc(C(=O)Nc2cc(OCCN)c3ccccc3n2)nc(C(=O)Nc2cc(OCCN)c3ccccc3n2)c1", "Potency": "inactive"},
      {"smiles": "Cc1nc(NC(=O)N2CCCC2C(N)=O)sc1-c1ccnc(C(C)(C)C(F)(F)F)c1", "note": "(stereo not given)", "Potency": "4.66 µM (active)"},
      {"smiles": "COc1cccc(-c2cc(F)ccc2C2Cc3nc(N)nc(C)c3C(=O)N2)n1", "note": "(stereo not given)", "Potency": "0.0587 µM (active)"},
      {"smiles": "CN1CC[C@@H](c2c(O)cc(O)c3c(=O)cc(-c4ccc(C(F)(F)F)cc4Cl)oc23)[C@@H]1CO", "Potency": "13.1 µM (active)"},
      {"smiles": "O=C1Nc2nc(-c3c(O)cccc3OCC3CC3)cc([C@@H]3CCCNC3)c2CO1", "Potency": "3.7 µM (active)"},
      {"smiles": "CCCC(CCC)C(=O)Nc1ccn([C@@H]2O[C@H](CO)[C@@H](O)C2(F)F)c(=O)n1", "Potency": "inactive"},
      {"smiles": "COc1cc2c(cc1OCCCN1CCCC1)N=C(N)C21CCC1", "Potency": "inactive"},
      {"smiles": "CCn1c(N)c(C(=O)NC)c(=O)c2ccc(C#CC(C)(O)COC)nc21", "note": "(stereo not given)", "Potency": "inactive"},
      {"smiles": "CN1CCN(C2CCN(C(=O)Nc3cc(Oc4ccc(NC(=O)C5(C(=O)Nc6ccc(F)cc6)CC5)c(F)c4)ccn3)CC2)CC1", "Potency": "20.8 µM (active)"},
      {"smiles": "CCNC1(C(N)=O)CCN(c2ncnc3c2nc(-c2ccccc2Cl)n3-c2ccc(Cl)cc2)CC1", "Potency": "inactive"},
      {"smiles": "O=C(Cc1cccc(OC(F)(F)F)c1)Nc1ccc(CCCCc2nnc(NC(=O)Cc3ccccn3)s2)nn1", "Potency": "inactive"},
      {"smiles": "CC#C[C@@H](CC(=O)O)c1ccc(OCc2cccc(-c3ccc(C(F)(F)F)cc3)c2)cc1", "Potency": "inactive"},
      {"smiles": "COc1cc(OC)c2c(=O)[nH]c(-c3cc(C)c(OCCO)c(C)c3)nc2c1", "Potency": "inactive"},
      {"smiles": "O=c1[nH]c([C@@H]2CCCN2)nc2c1oc1ccc(Cl)cc12", "Potency": "inactive"},
      {"smiles": "O=C(Nc1cccnc1)c1cc(-c2ccnc(F)c2)ccc1OCc1ccccc1", "Potency": "inactive"},
      {"smiles": "CC1(C)CN(C(=O)c2ccc(-c3cccc4nc(NC(=O)C5CC5)nn34)cc2)C1", "Potency": "4.15 µM (active)"},
      {"smiles": "Cc1cc2c(F)c(Oc3ncnn4cc(OCC(C)OC(=O)C(C)N)c(C)c34)ccc2[nH]1", "note": "(stereo not given)", "Potency": "inactive"},
      {"smiles": "NC(=O)c1cnc(N[C@@H]2CCCC[C@@H]2N)nc1Nc1cccc(-n2nccn2)c1", "Potency": "13.1 µM (active)"},
      {"smiles": "CN1C(=O)c2sccc2N(C)c2nc(Nc3ccc(S(N)(=O)=O)cc3)ncc21", "Potency": "26.2 µM (active)"},
      {"smiles": "Cc1cc(-c2cc(OC(=O)c3ccccc3)ccc2Cl)cc2nnc(Nc3ccc(OCCN4CCCC4)cc3)nc12", "Potency": "inactive"},
      {"smiles": "Cc1[nH]c(/C=C2\\C(=O)Nc3ccc(F)cc32)c(C)c1C(=O)NCCN1CCCC1", "Potency": "10.2 µM (active)"},
      {"smiles": "CCC[C@H](N[C@H]1CCc2cc(F)cc(F)c2C1)C(=O)Nc1cn(C(C)(C)CNCC(C)(C)C)cn1", "Potency": "inactive"},
      {"smiles": "COc1ccc(CNc2nc(N(CCO)CCO)nc3c2ncn3C(C)C)cc1", "Potency": "4.66 µM (active)"},
      {"smiles": "O=C(c1c(F)ccc(NS(=O)(=O)N2CC[C@@H](F)C2)c1F)c1c[nH]c2ncc(-c3cnc(C4CC4)nc3)cc12", "Potency": "inactive"},
      {"smiles": "N#Cc1ccnc(Nc2cc(C3CCN(C4COC4)CC3)cc(N3CCC(F)(F)C3)n2)c1", "Potency": "2.34 µM (active)"},
      {"smiles": "C=CC(=O)Nc1ccc2ncnc(Nc3cccc(Br)c3)c2c1", "Potency": "11.7 µM (active)"}
    ]}
  ]
}
